Test results from PubChem BioAssay (NCI).
About 83,000 compounds went through this panel and 20% of them were active in at least one assay; those are over-represented in the sample as a whole.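 Negative percent growth values reflect cell death: -40 means 40% of the cells present at the start died, and -100 means all died.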 Active and inactive are the calls of the source. The calls were made as follows: active = growth percent below 10; inactive = the rest.

Tests used:
Experiment in all cases: NCI-60 one-dose screen, 48 h (100 = growth as untreated, 0 = no growth, -100 = all killed)
Details in all cases: 10 µM unless noted
DU-145 prostate = test system: DU-145 prostate
K-562 leukemia = test system: K-562 leukemia
MALME-3M melanoma = test system: MALME-3M melanoma
MDA-MB-231 breast = test system: MDA-MB-231 breast
RXF 393 renal = test system: RXF 393 renal
SF-268 CNS = test system: SF-268 CNS
SF-295 CNS = test system: SF-295 CNS
SF-539 CNS = test system: SF-539 CNS
UACC-257 melanoma = test system: UACC-257 melanoma
M14 melanoma = test system: M14 melanoma
HCT-15 colon = test system: HCT-15 colon
HT29 colon = test system: HT29 colon
SNB-75 CNS = test system: SNB-75 CNS
SNB-19 CNS = test system: SNB-19 CNS
U251 CNS = test system: U251 CNS
PC-3 prostate = test system: PC-3 prostate
SK-MEL-5 melanoma = test system: SK-MEL-5 melanoma
UACC-62 melanoma = test system: UACC-62 melanoma
LOX IMVI melanoma = test system: LOX IMVI melanoma
SK-MEL-28 melanoma = test system: SK-MEL-28 melanoma

Measured: growth

O=c1[nH]c2ccccc2cc1-c1nc2ccc(Cl)cc2[nH]1
inactive: DU-145 prostate 38.2% | K-562 leukemia 13.7% | MALME-3M melanoma 61.7% | MDA-MB-231 breast 44.9% | RXF 393 renal 63% | SF-268 CNS 50.7% | SF-539 CNS 49% | UACC-257 melanoma 91.5% | M14 melanoma 40.8% | HCT-15 colon 23.5% | HT29 colon 53.1% | SNB-75 CNS 45.1% | SNB-19 CNS 75.5% | U251 CNS 49.5% | PC-3 prostate 26% | SK-MEL-5 melanoma 42.5% | UACC-62 melanoma 43% | LOX IMVI melanoma 42.4% | SK-MEL-28 melanoma 72.4%
active: SF-295 CNS -7.79%

Sc1cccc2cccnc12
active: K-562 leukemia 9% | M14 melanoma -3.55% | SK-MEL-5 melanoma -10.9% | UACC-62 melanoma -3.89% | LOX IMVI melanoma 7.92%
inactive: DU-145 prostate 27.1% | MALME-3M melanoma 10.9% | MDA-MB-231 breast 33.8% | RXF 393 renal 13.4% | SF-268 CNS 34.1% | SF-295 CNS 47.1% | SF-539 CNS 53.8% | UACC-257 melanoma 24.3% | HCT-15 colon 30.1% | HT29 colon 15.8% | SNB-75 CNS 52.8% | SNB-19 CNS 42.7% | U251 CNS 23.2% | PC-3 prostate 43.7% | SK-MEL-28 melanoma 36.3%

COc1ccc2oc(=O)cc(-c3c(C#N)c(N)n4nc(N)c(C#N)c4c3C#N)c2c1
inactive: DU-145 prostate 106% | K-562 leukemia 86.4% | MALME-3M melanoma 77.4% | MDA-MB-231 breast 104% | RXF 393 renal 100% | SF-268 CNS 89.9% | SF-295 CNS 103% | SF-539 CNS 98.2% | UACC-257 melanoma 107% | M14 melanoma 111% | HCT-15 colon 102% | HT29 colon 90.7% | SNB-75 CNS 116% | SNB-19 CNS 112% | U251 CNS 101% | PC-3 prostate 104% | SK-MEL-5 melanoma 99% | UACC-62 melanoma 107% | LOX IMVI melanoma 95% | SK-MEL-28 melanoma 107%

C=CCn1c(SCC(=O)Nc2ccc(C(=O)/C=C/c3cc(OC)c(OC)c(OC)c3)cc2)nnc1-c1ccc(Cl)cc1
inactive: DU-145 prostate 10.8% | MALME-3M melanoma 66.2% | MDA-MB-231 breast 35.5% | SF-268 CNS 19.8% | SF-295 CNS 38.9% | SF-539 CNS 17.2% | UACC-257 melanoma 51.3% | M14 melanoma 12.6% | SNB-75 CNS 20.1% | SNB-19 CNS 35.2% | PC-3 prostate 28.3% | UACC-62 melanoma 22.1% | SK-MEL-28 melanoma 59%
active: K-562 leukemia 9.24% | RXF 393 renal -42.4% | HCT-15 colon -1.47% | HT29 colon -43.1% | U251 CNS -3.31% | SK-MEL-5 melanoma 9.64% | LOX IMVI melanoma -22.4%

c1ccc2c3c([nH]c2c1)C(c1ccc(C2NCCc4c2[nH]c2ccccc42)cc1)NCC3 (stereo not given)
active: DU-145 prostate -35.1% | K-562 leukemia -57.6% | MALME-3M melanoma -50.3% | MDA-MB-231 breast -56.2% | SF-268 CNS -29.2% | SF-295 CNS -72.2% | SF-539 CNS -15.5% | UACC-257 melanoma -41.7% | M14 melanoma -84.9% | HCT-15 colon -65.8% | HT29 colon -74.2% | SNB-75 CNS -11.4% | SNB-19 CNS 2.5% | U251 CNS -92.6% | SK-MEL-5 melanoma -92.9% | UACC-62 melanoma -69.9% | LOX IMVI melanoma -94.6% | SK-MEL-28 melanoma -52.8%
inactive: RXF 393 renal 33.9% | PC-3 prostate 16.8%

COc1ccc(Nc2nc(SCC(C)C)nc(-c3ccc(F)cc3)c2C#N)cc1
inactive: DU-145 prostate 79.4% | K-562 leukemia 19.3% | MALME-3M melanoma 61.9% | MDA-MB-231 breast 89.3% | RXF 393 renal 74% | SF-268 CNS 74.9% | SF-295 CNS 40.6% | SF-539 CNS 66.1% | UACC-257 melanoma 73% | M14 melanoma 49.3% | HCT-15 colon 46% | HT29 colon 24.3% | SNB-75 CNS 70.6% | SNB-19 CNS 50.3% | U251 CNS 56.7% | PC-3 prostate 49.2% | SK-MEL-5 melanoma 53.6% | UACC-62 melanoma 40.6% | LOX IMVI melanoma 57.8% | SK-MEL-28 melanoma 72.2%

COc1ccc(Cc2nc(C#N)c(N3CCN(c4ccc(F)cc4)CC3)o2)cc1
inactive: DU-145 prostate 100% | K-562 leukemia 75.3% | MALME-3M melanoma 104% | MDA-MB-231 breast 98.4% | RXF 393 renal 76% | SF-268 CNS 90.5% | SF-295 CNS 95.5% | SF-539 CNS 98.2% | UACC-257 melanoma 112% | M14 melanoma 90% | HCT-15 colon 76% | HT29 colon 79.8% | SNB-75 CNS 65.2% | SNB-19 CNS 99.1% | U251 CNS 103% | PC-3 prostate 85.9% | SK-MEL-5 melanoma 100% | UACC-62 melanoma 76.1% | LOX IMVI melanoma 96.1% | SK-MEL-28 melanoma 97.9%

Cc1ccc(C2CC(c3ccc(Nc4nc(NCCO)nc(NCCO)n4)cc3)=NN2c2ccc(Cl)cc2)cc1 (stereo not given)
active: RXF 393 renal -12.6%
inactive: DU-145 prostate 62.6% | K-562 leukemia 14.9% | MALME-3M melanoma 67.3% | MDA-MB-231 breast 66.9% | SF-268 CNS 56.8% | SF-295 CNS 30.3% | SF-539 CNS 39% | UACC-257 melanoma 75.1% | M14 melanoma 61.4% | HCT-15 colon 47% | HT29 colon 30.5% | SNB-75 CNS 28.5% | SNB-19 CNS 75.5% | U251 CNS 36.3% | PC-3 prostate 33.5% | SK-MEL-5 melanoma 74.8% | UACC-62 melanoma 81.2% | LOX IMVI melanoma 40.9% | SK-MEL-28 melanoma 48.4%
